Assay results published in PubChem BioAssay (Tox21).
Results filed as inconclusive are left out. Calls of active or inactive are those of the source. Unless noted, calls come from the whole dose curve; as a rule, active = well fitted curve in the direction sought with a large enough effect in the repeat runs; inconclusive = weak or mixed curves; inactive = no such curve, though single readings can be large; an effect the other way counts as inactive or inconclusive.

Assays:
[1] = molecular target: Thyrotropin-releasing hormone receptor (Homo sapiens) (UniProt P34981); experiment: qHTS assay to identify small molecule agonists of the thyrotropin-releasing hormone receptor (TRHR) signaling pathway (AID 1346891; calls by dose curve;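 note: HEK293 cells expressing TRHR with calcium dye readout; series mostly up to about 58 µM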)
Procedure, shortened: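 Overnight-plated (18 h, 37 °C, 5% CO2) TRHR-Hek293 cells; 2 h calcium dye at 37 °C; compound in DMSO; 3-min kinetic fluorescence read.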

[2] = Human pregnane X receptor (PXR) small molecule agonists, qHTS cell viability counter screen (AID 1346977); note: nearly all actives have a fitted effect of over 50% in size
Procedure, shortened: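 After a 5hr pre-incubation, PXR-Luc HepG2 cells received compounds plus positive control in DMSO and were kept 24hr at 37C. Cell viability was quantified by fluorescence from CellTiter-Fluor added for the final hour.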

[3] = Caspase-3/7 induction in HepG2 cells by small molecules, qHTS assay (AID 1346978); note: nearly all actives have a fitted effect of over 15% in size
Procedure, shortened: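 Caspase-3/7 induction was measured by Caspase-Glo 3/7 luminescence (30 min, room temperature) after a 17 hr compound exposure of wild-type HepG2 cells seeded at 2,000 per well and pre-incubated 5 hr.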

[4] = Caspase-3/7 induction in CHO-K1 cells by small molecules, qHTS cell viability counter screen (AID 1346979); note: nearly all actives have a fitted effect of over 35% in size
Procedure, shortened: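 Multiplexed with Caspase-Glo 3/7 in CHO-K1 cells, this counter screen added CellTiter-Fluor after 16hr of compound exposure and recorded fluorescence 1hr later.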

[5] = Caspase-3/7 induction in CHO-K1 cells by small molecules, qHTS assay (AID 1346980); note: nearly all actives have a fitted effect of over 15% in size
Procedure, shortened: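 Luminescent Caspase-Glo 3/7 read (30min, room temperature) quantified apoptosis induction. Cells were wild-type CHO-K1, treated with compound for 17hr at 37 C and 5% CO2.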

[6] = Caspase-3/7 induction in HepG2 cells by small molecules, qHTS cell viability counter screen (AID 1346981); note: series mostly up to about 92 µM; nearly all actives have a fitted effect of over 30% in size
Procedure, shortened: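 The parent HepG2 line is plated at 2,000 cells per well and rested 5 hr before compound pinning from DMSO stocks. Following a 16-hr treatment at 37 C, a fluorogenic live-cell substrate (CellTiter-Fluor) reports viability after 1 hr.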

[7] = molecular target: Nuclear receptor subfamily 1 group I member 2 (Homo sapiens) (UniProt O75469); experiment: Human pregnane X receptor (PXR) small molecule agonists, qHTS assay (AID 1346982); note: nearly all actives have a fitted effect of over 35% in size
Procedure, shortened: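 After plating in 5% charcoal-stripped FBS and a 5 hr rest, PXR-Luc HepG2 cells received compounds in DMSO. Following 24 hr at 37 C, ONE-Glo was added and light output read.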

[8] = molecular target: Nuclear receptor subfamily 1 group I member 2 (Rattus norvegicus) (UniProt Q9R1A7); experiment: Rat pregnane X receptor (rPXR) activation by small molecules, qHTS assay (AID 1346983); conditions: rPXR luciferase reporter cells, One-Glo luminescence, 24 h; hits give high values; note: nearly all actives have a fitted effect of over 20% in size
Procedure, shortened: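 Luminescent readout (One-Glo luciferase, 30 min room temperature) followed 24 hr compound treatment at 37 C of rPXR cells plated 2,000 per well and preincubated 5hr; qHTS format with compounds delivered in DMSO.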

[9] = molecular target: Nuclear receptor subfamily 1 group I member 2 (Homo sapiens) (UniProt O75469); experiment: CYP3A4 induction through human pregnane X receptor (PXR) by small molecules, qHTS assay (AID 1346984); note: nearly all actives have a fitted effect of over 40% in size
Procedure, shortened: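 Human PXR activation is tracked via CYP3A4 promoter-luciferase in DPX-2 (HepG2) cells. Compounds treat cells for 24hr at 37C, and luminescence is read after One-Glo.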

[10] = molecular target: Nuclear receptor subfamily 1 group I member 2 (Homo sapiens) (UniProt O75469); experiment: Human pregnane X receptor (PXR) activation by small molecules, qHTS assay (AID 1346985); note: nearly all actives have a fitted effect of over 40% in size
Procedure, shortened: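 DPX-2 cells (HepG2 co-transfected with a PXR response element and a CYP3A4-promoter luciferase construct) were seeded at 2,000 per well, rested 5 hr at 37C, then exposed to DMSO-dissolved compounds for 24 hr. Activation was read as luciferase luminescence.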

[11] = molecular target: Cytochrome P450 2D6 (Homo sapiens) (UniProt P10635); experiment: Cytochrome P450 Family 2 Subfamily D Member 6 (CYP2D6) small molecule antagonists: luciferase reporter qHTS assay (AID 1671196); note: nearly all actives have a fitted effect of over 50% in size; note: potency is the fitted concentration of half-maximal effect; for activity change, negative = inhibition: series mostly up to about 120 µM
Procedure, shortened: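 Quantitative HTS of Tox21 chemicals against CYP2D6 using a luminescent proluciferin substrate. After NADPH addition, 1 h room-temperature reaction; luminescence recorded 20 min post detection reagent.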

[12] = molecular target: Cytochrome P450 2C19 (Homo sapiens) (UniProt P33261); experiment: Cytochrome P450 Family 2 Subfamily C Member 19 (CYP2C19) small molecule antagonists: luciferase reporter qHTS assay (AID 1671197); note: series mostly up to about 120 µM; nearly all actives have a fitted effect of over 65% in size
Procedure, shortened: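 Relative luminescence units recorded 20 min after the detection reagent stopped a 1 h, 37C CYP2C19 reaction on proluciferin substrate, which was started by NADPH regeneration following 10 min room-temperature compound preincubation; ketoconazole positive control.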

[13] = molecular target: Cytochrome P450 2C9 (Homo sapiens) (UniProt P11712); experiment: Cytochrome P450 Family 2 Subfamily C Member 9 (CYP2C9) small molecule antagonists: luciferase reporter qHTS assay (AID 1671198); note: series mostly up to about 120 µM; nearly all actives have a fitted effect of over 50% in size
Procedure, shortened: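 Enzyme-substrate mix preincubated with compound 10 min at room temperature; reaction started with NADPH regeneration solution, 1 h 37C. Luminescent luciferin product read after 20 min detection reagent.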

[14] = molecular target: Cytochrome P450 3A4 (Homo sapiens) (UniProt P08684); experiment: Cytochrome P450 Family 3 Subfamily A Member 4 (CYP3A4) small molecule antagonists: luciferase reporter qHTS assay (AID 1671201); note: series mostly up to about 120 µM; nearly all actives have a fitted effect of over 50% in size
Procedure, shortened: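 Room-temperature assay throughout: 10 min compound–enzyme/substrate preincubation, 1 h reaction after NADPH regeneration solution, 20 min detection. Luciferin formed from proluciferin substrate is quantified by luminescence.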

[15] = molecular target: Voltage-gated inwardly rectifying potassium channel KCNH2 (Homo sapiens) (UniProt Q12809); experiment: Human Ether-a-go-go-Related Gene (hERG) channel small molecule antagonists: fluorescence cell-based qHTS assay (AID 1671200)
Procedure, shortened: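 Cell line hERG-U2OS; dye FluxOR II, 1 h RT dark; Tl+ stimulus; ex 480/em 540 nm, read each second for 2 min.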

[16] = molecular target: Cytochrome P450 1A2 (Homo sapiens) (UniProt P05177); experiment: Cytochrome P450 Family 1 Subfamily A Member 2 (CYP1A2) small molecule antagonists: luciferase reporter qHTS assay (AID 1671199)
Procedure, shortened: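 Quantitative high-throughput format using the P450-Glo CYP1A2 system. Reaction initiated by NADPH regeneration solution, 1 h at room temperature, then stopped with detection reagent; luminescence measured 20 min later.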
% is set by controls: 0 for no effect and ±100 for the full control effect.

Chain of Cytochrome P450 1A2 (Homo sapiens) (P05177 whole entry, looked up): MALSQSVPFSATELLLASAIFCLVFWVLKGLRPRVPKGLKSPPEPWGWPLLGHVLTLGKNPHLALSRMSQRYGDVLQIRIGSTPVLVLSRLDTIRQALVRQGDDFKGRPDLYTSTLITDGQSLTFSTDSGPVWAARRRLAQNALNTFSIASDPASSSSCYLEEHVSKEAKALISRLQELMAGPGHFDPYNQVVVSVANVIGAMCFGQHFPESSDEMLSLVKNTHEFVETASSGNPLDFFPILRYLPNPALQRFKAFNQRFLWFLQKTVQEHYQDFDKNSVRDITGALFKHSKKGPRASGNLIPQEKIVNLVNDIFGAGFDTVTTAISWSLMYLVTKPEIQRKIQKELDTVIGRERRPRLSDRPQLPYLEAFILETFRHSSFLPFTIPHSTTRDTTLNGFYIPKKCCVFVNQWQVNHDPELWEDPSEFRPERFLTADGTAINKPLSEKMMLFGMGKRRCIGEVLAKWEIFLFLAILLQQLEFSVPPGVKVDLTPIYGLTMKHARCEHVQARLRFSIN
Chain of Cytochrome P450 3A4 (Homo sapiens) (P08684 whole entry, looked up): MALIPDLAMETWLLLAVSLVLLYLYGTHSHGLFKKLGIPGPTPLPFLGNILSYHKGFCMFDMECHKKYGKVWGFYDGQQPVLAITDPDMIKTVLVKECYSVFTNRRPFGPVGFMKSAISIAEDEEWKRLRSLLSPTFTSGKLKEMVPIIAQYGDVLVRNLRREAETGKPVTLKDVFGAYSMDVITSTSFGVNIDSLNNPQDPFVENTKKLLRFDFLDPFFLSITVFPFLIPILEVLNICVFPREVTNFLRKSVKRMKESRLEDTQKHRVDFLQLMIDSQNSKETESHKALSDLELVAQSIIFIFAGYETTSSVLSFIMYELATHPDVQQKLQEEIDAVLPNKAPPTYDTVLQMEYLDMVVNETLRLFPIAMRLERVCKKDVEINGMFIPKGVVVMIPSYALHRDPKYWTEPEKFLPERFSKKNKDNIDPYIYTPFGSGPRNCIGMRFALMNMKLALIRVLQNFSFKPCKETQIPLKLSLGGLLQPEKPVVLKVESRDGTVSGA
Chain of Thyrotropin-releasing hormone receptor (Homo sapiens) (P34981 whole entry, looked up): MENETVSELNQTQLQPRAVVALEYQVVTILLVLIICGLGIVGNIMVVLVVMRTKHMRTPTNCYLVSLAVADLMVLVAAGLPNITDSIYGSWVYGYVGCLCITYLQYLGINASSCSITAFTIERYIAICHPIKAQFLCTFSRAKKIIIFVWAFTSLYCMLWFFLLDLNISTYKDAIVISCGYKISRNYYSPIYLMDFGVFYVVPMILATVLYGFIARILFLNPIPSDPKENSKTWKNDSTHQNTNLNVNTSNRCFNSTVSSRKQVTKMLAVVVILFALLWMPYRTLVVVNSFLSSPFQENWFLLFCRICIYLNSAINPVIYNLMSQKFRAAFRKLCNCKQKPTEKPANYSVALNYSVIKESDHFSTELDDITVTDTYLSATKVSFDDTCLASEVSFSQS
Chain of Cytochrome P450 2C9 (Homo sapiens) (P11712 whole entry, looked up): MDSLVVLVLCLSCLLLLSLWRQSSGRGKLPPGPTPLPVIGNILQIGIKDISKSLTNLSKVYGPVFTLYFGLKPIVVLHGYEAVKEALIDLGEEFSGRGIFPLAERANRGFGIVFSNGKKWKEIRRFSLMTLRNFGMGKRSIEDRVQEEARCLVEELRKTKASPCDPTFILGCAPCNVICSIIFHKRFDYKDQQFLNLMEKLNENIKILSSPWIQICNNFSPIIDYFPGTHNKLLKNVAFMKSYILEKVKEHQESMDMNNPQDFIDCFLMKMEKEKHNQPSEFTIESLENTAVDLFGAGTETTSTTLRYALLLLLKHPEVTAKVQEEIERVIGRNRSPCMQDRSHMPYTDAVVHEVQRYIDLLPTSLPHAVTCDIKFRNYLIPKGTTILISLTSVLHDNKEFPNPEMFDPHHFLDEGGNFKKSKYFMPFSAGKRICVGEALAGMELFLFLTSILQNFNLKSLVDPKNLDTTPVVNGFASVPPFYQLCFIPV
Chain of Cytochrome P450 2D6 (Homo sapiens) (P10635 whole entry, looked up): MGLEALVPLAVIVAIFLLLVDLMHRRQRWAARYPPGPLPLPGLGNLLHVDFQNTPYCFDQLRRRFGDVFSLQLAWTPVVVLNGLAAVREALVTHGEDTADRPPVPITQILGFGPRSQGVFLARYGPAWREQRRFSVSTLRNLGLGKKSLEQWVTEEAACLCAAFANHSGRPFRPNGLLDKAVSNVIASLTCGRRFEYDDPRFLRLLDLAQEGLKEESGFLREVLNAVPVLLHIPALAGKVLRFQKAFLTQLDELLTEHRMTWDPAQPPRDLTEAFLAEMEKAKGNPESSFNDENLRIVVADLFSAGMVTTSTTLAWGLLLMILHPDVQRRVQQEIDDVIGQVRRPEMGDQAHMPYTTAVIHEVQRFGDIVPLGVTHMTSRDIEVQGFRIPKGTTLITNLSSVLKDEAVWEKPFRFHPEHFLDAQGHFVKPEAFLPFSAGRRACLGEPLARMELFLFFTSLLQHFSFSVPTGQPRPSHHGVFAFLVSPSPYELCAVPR
Chain of Voltage-gated inwardly rectifying potassium channel KCNH2 (Homo sapiens) (Q12809 whole entry, looked up): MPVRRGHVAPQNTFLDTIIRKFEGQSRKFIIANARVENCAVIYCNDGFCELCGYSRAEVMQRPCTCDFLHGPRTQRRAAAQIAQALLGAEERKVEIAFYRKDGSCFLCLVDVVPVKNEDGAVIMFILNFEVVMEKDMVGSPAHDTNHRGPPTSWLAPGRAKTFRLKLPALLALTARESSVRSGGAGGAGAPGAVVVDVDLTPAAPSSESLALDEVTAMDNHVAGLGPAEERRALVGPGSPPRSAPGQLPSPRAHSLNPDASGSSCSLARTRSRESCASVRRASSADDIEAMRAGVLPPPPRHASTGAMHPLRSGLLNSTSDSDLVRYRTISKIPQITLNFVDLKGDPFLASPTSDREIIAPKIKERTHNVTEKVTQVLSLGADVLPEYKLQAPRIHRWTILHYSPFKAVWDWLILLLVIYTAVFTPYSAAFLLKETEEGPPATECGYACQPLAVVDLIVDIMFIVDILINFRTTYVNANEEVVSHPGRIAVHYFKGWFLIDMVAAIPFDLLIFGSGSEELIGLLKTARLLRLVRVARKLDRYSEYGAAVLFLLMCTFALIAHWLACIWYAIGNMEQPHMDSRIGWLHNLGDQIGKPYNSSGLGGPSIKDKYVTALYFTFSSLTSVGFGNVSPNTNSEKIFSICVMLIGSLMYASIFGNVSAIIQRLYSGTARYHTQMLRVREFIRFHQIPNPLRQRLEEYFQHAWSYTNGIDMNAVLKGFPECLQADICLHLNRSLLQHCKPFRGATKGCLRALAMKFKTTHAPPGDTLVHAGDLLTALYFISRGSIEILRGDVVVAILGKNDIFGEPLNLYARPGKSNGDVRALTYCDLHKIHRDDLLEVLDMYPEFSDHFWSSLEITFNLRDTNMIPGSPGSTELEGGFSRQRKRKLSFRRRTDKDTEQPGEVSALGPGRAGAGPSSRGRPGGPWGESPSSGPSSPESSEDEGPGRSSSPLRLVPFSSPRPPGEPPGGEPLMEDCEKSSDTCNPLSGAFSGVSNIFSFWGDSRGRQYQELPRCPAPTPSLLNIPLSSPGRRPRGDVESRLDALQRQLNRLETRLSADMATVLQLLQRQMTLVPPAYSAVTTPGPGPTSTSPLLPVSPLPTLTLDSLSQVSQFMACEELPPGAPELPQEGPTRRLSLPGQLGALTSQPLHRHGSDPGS
Chain of Nuclear receptor subfamily 1 group I member 2 (Homo sapiens) (O75469 whole entry, looked up): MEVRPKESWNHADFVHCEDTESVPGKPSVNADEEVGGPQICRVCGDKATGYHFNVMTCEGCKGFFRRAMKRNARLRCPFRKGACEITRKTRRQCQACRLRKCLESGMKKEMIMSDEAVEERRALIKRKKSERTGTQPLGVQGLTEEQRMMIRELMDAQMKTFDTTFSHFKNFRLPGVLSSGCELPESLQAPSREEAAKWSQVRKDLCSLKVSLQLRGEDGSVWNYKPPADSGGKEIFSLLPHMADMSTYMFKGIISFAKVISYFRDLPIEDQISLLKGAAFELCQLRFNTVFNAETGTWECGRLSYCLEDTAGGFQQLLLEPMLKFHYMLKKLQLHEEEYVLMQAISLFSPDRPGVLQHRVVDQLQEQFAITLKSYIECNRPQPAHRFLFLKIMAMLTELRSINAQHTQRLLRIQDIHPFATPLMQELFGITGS
Chain of Nuclear receptor subfamily 1 group I member 2 (Rattus norvegicus) (Q9R1A7 whole entry, looked up): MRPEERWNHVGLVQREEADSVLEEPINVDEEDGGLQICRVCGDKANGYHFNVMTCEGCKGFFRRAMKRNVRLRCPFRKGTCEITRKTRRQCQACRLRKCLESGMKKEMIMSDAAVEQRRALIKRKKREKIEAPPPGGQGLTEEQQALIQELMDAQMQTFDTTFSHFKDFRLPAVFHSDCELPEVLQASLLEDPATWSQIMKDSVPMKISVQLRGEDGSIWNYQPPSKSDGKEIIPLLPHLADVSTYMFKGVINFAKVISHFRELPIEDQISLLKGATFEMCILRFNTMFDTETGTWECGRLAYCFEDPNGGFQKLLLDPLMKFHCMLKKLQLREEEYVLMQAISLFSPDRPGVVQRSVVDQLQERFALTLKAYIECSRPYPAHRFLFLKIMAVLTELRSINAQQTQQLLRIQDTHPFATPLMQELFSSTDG
Chain of Cytochrome P450 2C19 (Homo sapiens) (P33261 whole entry, looked up): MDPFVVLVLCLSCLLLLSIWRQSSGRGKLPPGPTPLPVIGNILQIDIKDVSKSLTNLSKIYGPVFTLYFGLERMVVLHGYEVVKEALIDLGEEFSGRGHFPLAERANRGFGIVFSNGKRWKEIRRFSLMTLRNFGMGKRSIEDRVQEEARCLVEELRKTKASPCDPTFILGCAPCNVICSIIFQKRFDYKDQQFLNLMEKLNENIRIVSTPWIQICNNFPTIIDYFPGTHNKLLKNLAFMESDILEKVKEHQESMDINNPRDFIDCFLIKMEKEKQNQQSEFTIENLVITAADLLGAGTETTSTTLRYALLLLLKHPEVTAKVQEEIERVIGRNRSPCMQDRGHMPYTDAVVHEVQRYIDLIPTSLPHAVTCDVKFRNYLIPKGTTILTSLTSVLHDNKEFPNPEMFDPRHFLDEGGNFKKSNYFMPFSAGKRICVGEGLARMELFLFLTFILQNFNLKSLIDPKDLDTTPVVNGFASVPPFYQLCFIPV

CC(C)NCC(O)c1ccc(NS(C)(=O)=O)cc1 (centres undefined)
active: Potency [11] 36 µM
inactive: outcome [1] | Potency [2] | Potency [3] | Potency [4] | outcome [5] | Potency [6] | Potency [7] | max activation [8] -1.64% | Potency [9] | Potency [10] | Potency [12] | Potency [13] | Potency [14]

CN1CC(=O)NC1=N
inactive: outcome [1] | Potency [2] | Potency [3] | Potency [4] | outcome [5] | Potency [6] | Potency [7] | max activation [8] -5.88% | Potency [9] | Potency [10] | Potency [12] | Potency [13] | Potency [15] | Potency [14]

CC(=O)OCC(CCn1cnc2cnc(N)nc21)COC(C)=O
inactive: outcome [1] | Potency [2] | Potency [3] | Potency [4] | outcome [5] | Potency [6] | Potency [7] | max activation [8] -0.776% | Potency [9] | Potency [10] | Potency [12] | Potency [13]

CCc1nccnc1CC
inactive: activation [1] 0.11% [at 11.8 µM] | activity change, negative = cytotoxicity [2] -1.38% [at 19 µM] | caspase activation [3] 0.2% [at 19 µM] | Potency [4] | caspase-3/7 activation [5] -0.427% [at 19 µM] | activity change, negative = cytotoxicity [6] -4.23% [at 19 µM] | activation [7] -0.742% [at 19 µM] | activity change, negative = inhibition [11] -14% [at 23.6 µM] | Potency [12] | activity change, negative = inhibition [13] 2.92% [at 23.6 µM] | Potency [16] | activity change, negative = inhibition [15] -2.32% [at 15.8 µM] | activity change, negative = inhibition [14] 8.66% [at 23.6 µM]

CCOC(C)(C)C
inactive: outcome [1] | Potency [2] | Potency [3] | Potency [4] | outcome [5] | Potency [6] | Potency [7] | Potency [11] | Potency [12] | Potency [13] | Potency [16] | Potency [15]

O=C(O)Cc1ccc(CCNS(=O)(=O)c2ccc(Cl)cc2)cc1
inactive: outcome [1] | Potency [2] | Potency [3] | Potency [4] | outcome [5] | Potency [6] | Potency [7] | max activation [8] -10% | Potency [9] | Potency [10] | Potency [11] | Potency [12] | Potency [16] | Potency [14]

CCCCC(CC)COC(=O)c1ccccc1O (centres undefined)
inactive: outcome [1] | Potency [2] | Potency [3] | Potency [4] | outcome [5] | Potency [6] | Potency [7] | max activation [8] -4.33% | Potency [9] | Potency [10] | Potency [12] | Potency [13] | Potency [16] | Potency [15] | Potency [14]

CCCCOCCOCCOCCCC
inactive: outcome [1] | Potency [2] | Potency [3] | Potency [4] | outcome [5] | Potency [6] | Potency [7] | Potency [11] | Potency [12] | Potency [13] | Potency [16] | Potency [15] | Potency [14]

CC(C[N+](C)(C)C)OC(N)=O (centres undefined)
inactive: outcome [1] | Potency [2] | Potency [3] | Potency [4] | outcome [5] | Potency [6] | Potency [7] | max activation [8] 0.875% | Potency [9] | Potency [10] | Potency [12] | Potency [13]
